# Assay results from PubChem BioAssay (Tox21).
# Where “and” joins values, the source holds several entries; their conditions need not be identical. Equal entries are not always repeated. Records with an inconclusive call do not appear. Entries that show only a call come without a potency. Some compounds were tested as several samples or in several runs, with calls that do not always agree. Calls of active or inactive are those of the source. Unless noted, calls come from the whole dose curve.
# Tests used:
# [1] = Nuclear factor erythroid 2-related factor 2/antioxidant responsive element (Nrf2/ARE) small molecule agonists: luciferase reporter gene qHTS assay in human keratinocytes (AID 1919969); note: nearly all actives have a fitted effect of over 35% in size; note: potency is the fitted concentration of half-maximal effect
# [2] = molecular target: Gonadotropin-releasing hormone receptor (Homo sapiens) (UniProt P30968); experiment: Human gonadotropin-releasing hormone receptor (GnRHR) small molecule agonists, calcium flux assay in GnRHR-HEK293 cells (AID 1920063); note: nearly all actives have a fitted effect of over 35% in size
# Sequence of Gonadotropin-releasing hormone receptor (Homo sapiens) (P30968 whole entry, looked up): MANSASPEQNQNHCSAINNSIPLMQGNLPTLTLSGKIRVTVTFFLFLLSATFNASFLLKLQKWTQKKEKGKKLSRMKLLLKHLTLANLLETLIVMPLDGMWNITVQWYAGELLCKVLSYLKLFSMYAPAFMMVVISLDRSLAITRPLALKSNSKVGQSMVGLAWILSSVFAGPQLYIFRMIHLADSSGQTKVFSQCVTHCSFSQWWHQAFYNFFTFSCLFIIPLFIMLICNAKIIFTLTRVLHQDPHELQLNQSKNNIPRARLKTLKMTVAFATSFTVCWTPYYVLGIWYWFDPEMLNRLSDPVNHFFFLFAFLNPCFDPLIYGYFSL
# Outline: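 Cells: HEK293 stably expressing human GnRHR. Steps: overnight (18 h) culture, 1 h calcium dye loading at 37 C, compound addition, kinetic fluorescence read at 480/540 nm. Each compound tested at 15 concentrations in triplicate.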
# [3] = molecular target: KiSS-1 receptor (Homo sapiens) (UniProt Q969F8); experiment: Human kisspeptin (KISS1R) small molecule agonists, calcium flux assay in KISS1R-HEK293 cells (AID 1920064; active = well fitted activation curve with a large enough effect in the repeat runs)
# Sequence of KiSS-1 receptor (Homo sapiens) (Q969F8 whole entry, looked up): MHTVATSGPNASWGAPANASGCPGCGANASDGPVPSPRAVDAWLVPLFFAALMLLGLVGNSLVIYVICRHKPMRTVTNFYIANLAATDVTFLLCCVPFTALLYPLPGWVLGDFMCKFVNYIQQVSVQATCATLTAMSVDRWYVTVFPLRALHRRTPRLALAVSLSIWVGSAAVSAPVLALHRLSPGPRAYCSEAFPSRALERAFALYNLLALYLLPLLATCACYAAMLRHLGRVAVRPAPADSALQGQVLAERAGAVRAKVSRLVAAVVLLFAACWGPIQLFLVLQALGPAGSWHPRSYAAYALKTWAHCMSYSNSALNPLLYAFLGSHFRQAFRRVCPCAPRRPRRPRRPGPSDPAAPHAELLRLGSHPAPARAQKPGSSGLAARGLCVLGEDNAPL
# Outline: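 Cells plated and incubated 18 h; dye added, 1 h at 37 C; compounds in DMSO pinned in; signal read at 480/540 nm every second for 3 min. Each compound tested at 15 concentrations in triplicate.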
# [4] = p53 small molecule agonists, cell-based qHTS assay with human liver microsomes (AID 1963577);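 note: p53 response element beta-lactamase reporter cells with liver microsomes plus NADPH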
# Outline: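 16 h, 37 C exposure of p53RE-bla cells to compounds with human liver microsomes and NADPH (0.5 mg/mL final each); detection via LiveBLAzer mixture, 2 h dark at room temperature.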
# [5] = p53 small molecule agonists, cell-based qHTS assay with rat liver microsomes (AID 1963578)
# Outline: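 With rat liver microsomes and NADPH present (0.5 mg/mL final each), p53RE-bla cells are treated with compound for 16 h at 37 C. LiveBLAzer detection mixture is then applied for 2 h at room temperature in the dark.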
# [6] = p53 small molecule agonists, cell-based qHTS assay with human liver microsomes: qHTS cell viability counter screen (AID 1963579); note: nearly all actives have a fitted effect of over 45% in size; note: potency is the fitted concentration of half-maximal effect
# Outline: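 In this multiplexed counter screen, the reporter plates were subsequently treated with CellTiter-Glo so that cell viability, reflected by luminescence, could be recorded for p53RE-bla cells dosed 16 h with compounds under microsomal activation (HLM and NADPH).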
# [7] = p53 small molecule agonists, cell-based qHTS assay with rat liver microsomes: qHTS cell viability counter screen (AID 1963580); note: nearly all actives have a fitted effect of over 45% in size
# Outline: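 HCT-116 p53RE-bla, 4,000 cells/well, 5 h pre-incubation; cpd + rat liver microsomes 0.5 mg/mL + NADPH 0.5 mg/mL (final); 16 h, 37 C; CellTiter-Glo, 30 min RT; luminescence.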
# [8] = p53 small molecule agonists, cell-based qHTS assay: qHTS cell viability counter screen (AID 1963581); note: nearly all actives have a fitted effect of over 45% in size
# Outline: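 Cells: HCT-116 with p53 response element-driven beta-lactamase. Treatment: 16 h, 37 C, compounds in DMSO. Read: CellTiter-Glo luminescence after 30 min RT.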
# [9] = p53 small molecule agonists, cell-based qHTS assay (AID 1963582; active = well fitted activation curve with a large enough effect in the signal ratio in the repeat runs, not every such curve was filed as active; the % refers to the signal ratio)
# Outline: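 Quantitative HTS in p53RE-bla cells: after a 5 h settling period, compounds delivered in DMSO were left on cells for 16 h at 37 C, and reporter induction was measured as fluorescence following 2 h substrate loading.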
# [10] = molecular target: Muscarinic acetylcholine receptor M1 (Homo sapiens) (UniProt P11229); experiment: Cholinergic receptor muscarinic 1 (CHRM1) small molecule antagonists, cell-based qHTS assay (AID 1963588); note: nearly all actives have a fitted effect of over 40% in size
# Sequence of Muscarinic acetylcholine receptor M1 (Homo sapiens) (P11229 whole entry, looked up): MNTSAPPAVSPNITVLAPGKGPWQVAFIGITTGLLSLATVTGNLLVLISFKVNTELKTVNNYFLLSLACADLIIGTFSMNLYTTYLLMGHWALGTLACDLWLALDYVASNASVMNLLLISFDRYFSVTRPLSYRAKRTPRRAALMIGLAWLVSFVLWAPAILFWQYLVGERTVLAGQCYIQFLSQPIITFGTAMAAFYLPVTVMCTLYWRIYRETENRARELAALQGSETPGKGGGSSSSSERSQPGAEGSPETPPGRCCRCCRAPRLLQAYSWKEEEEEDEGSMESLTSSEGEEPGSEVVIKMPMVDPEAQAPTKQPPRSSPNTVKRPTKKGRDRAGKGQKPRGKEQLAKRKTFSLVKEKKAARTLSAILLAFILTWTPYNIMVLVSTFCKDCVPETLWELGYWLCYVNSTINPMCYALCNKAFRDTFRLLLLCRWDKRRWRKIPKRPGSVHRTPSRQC
# Outline: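 CHRM1-CHO calcium-flux assay, antagonist mode. Cells were seeded 18 h, dye-loaded 1 h at 37 C and given compound for 5 min at RT, then acetylcholine was added at 50nM. FDSS fluorescence was read 3 min; 15 concentrations, three runs.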
# [11] = molecular target: Muscarinic acetylcholine receptor M1 (Homo sapiens) (UniProt P11229); experiment: Cholinergic receptor muscarinic 1 (CHRM1) small molecule agonists, cell-based qHTS assay (AID 1963589); note: nearly all actives have a fitted effect of over 35% in size
# Outline: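 Agonist-mode qHTS in CHO cells stably carrying human muscarinic M1. Intracellular calcium is tracked by fluorescence every second after compound transfer; each compound runs at 15 concentrations in three independent runs.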
# [12] = molecular target: Beta-2 adrenergic receptor (Homo sapiens) (UniProt P07550); experiment: Adrenergic beta2 receptor (ADRB2) small molecule antagonists, cell-based qHTS assay (AID 1963592); note: series mostly up to about 92 µM; nearly all actives have a fitted effect of over 50% in size
# Sequence of Beta-2 adrenergic receptor (Homo sapiens) (P07550 whole entry, looked up): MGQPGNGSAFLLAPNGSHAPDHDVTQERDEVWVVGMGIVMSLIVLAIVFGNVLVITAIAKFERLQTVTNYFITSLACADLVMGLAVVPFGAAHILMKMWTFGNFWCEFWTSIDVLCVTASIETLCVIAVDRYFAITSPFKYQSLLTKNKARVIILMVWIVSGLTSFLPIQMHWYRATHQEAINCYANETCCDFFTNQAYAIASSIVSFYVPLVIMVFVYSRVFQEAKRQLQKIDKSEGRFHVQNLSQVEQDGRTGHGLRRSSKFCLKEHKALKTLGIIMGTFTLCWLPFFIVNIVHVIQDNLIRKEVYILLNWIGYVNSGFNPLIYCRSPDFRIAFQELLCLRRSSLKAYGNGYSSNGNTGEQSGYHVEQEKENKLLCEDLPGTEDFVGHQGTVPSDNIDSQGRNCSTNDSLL
# Outline: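 Cells (CHO, stable ADRB2 overexpression) incubated 18-20hr at 37C; compounds added from DMSO; agonist mix (1nM isoproterenol, 100uM IBMX, 25uM Ro-20-1724) added; 0.5hr RT; d2-cAMP and anti-cAMP-cryptate added; 1hr RT; 665/615 nm read.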
# [13] = molecular target: D(2) dopamine receptor (Homo sapiens) (UniProt P14416); experiment: Dopamine D2 receptor (DRD2) small molecule agonists, cell-based qHTS assay (AID 1963594); note: nearly all actives have a fitted effect of over 35% in size
# Sequence of D(2) dopamine receptor (Homo sapiens) (P14416 whole entry, looked up): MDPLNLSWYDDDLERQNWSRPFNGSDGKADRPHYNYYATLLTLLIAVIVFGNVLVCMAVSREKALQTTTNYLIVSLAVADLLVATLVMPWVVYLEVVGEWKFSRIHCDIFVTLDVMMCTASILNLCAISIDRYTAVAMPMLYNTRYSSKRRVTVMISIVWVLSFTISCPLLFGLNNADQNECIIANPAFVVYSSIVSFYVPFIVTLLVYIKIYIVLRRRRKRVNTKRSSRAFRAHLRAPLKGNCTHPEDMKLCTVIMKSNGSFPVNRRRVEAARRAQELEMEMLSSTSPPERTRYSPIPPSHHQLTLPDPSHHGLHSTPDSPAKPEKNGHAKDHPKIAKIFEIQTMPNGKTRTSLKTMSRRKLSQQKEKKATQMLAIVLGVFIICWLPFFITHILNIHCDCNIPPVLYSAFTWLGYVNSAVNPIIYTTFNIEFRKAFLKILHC
# Outline: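 cAMP accumulation in DRD2-HEK293 cells measured by HTRF after 1 h detection; compounds added 10 min before NKH477 (200nM […]) forskolin-analogue stimulation, 30 min at room temperature, with Ro20-1724 present at 0.1 mM final.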
# [14] = molecular target: D(2) dopamine receptor (Homo sapiens) (UniProt P14416); experiment: Dopamine D2 receptor (DRD2) small molecule antagonists, cell-based qHTS assay (AID 1963595; active = well fitted inhibition curve with a large enough effect in the signal ratio in the repeat runs, with a control signal flat; the % refers to the signal ratio; note: potency is the fitted concentration of half-maximal effect)
# Outline: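 In this cell-based antagonist screen, compounds act for 10 min at room temperature before a 30 min challenge with 12 nM quinpirole and 200 nM NKH477. cAMP is quantified by HTRF competition in DRD2-HEK293 cells containing 0.1 mM Ro20-1724.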
# [15] = molecular target: 5-hydroxytryptamine receptor 2A (Homo sapiens) (UniProt P28223); experiment: 5-hydroxytryptamine receptor 2A (HTR2A) small molecule agonists, cell-based qHTS assay (AID 1963587); note: nearly all actives have a fitted effect of over 30% in size; note: potency is the fitted concentration of half-maximal effect
# Sequence of 5-hydroxytryptamine receptor 2A (Homo sapiens) (P28223 whole entry, looked up): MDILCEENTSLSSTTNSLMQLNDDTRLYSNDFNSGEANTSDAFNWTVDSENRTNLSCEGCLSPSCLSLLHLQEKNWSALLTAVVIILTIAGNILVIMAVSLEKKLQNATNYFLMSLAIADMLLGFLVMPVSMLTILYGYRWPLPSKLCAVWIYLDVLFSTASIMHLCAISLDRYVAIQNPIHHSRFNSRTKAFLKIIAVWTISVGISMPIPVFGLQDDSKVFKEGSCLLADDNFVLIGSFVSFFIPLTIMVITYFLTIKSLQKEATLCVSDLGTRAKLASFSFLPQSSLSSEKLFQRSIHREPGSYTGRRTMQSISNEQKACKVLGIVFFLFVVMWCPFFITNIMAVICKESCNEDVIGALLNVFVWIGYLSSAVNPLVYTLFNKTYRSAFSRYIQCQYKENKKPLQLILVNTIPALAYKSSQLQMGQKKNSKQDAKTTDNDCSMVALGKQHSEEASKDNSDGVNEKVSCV
# Outline: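 Kinetic calcium-flux fluorescence (2 min, 1 sec intervals) after compound addition in agonist mode. HTR2A-CHO cells were cultured 18 h, then dye-loaded 1 h at 37 C.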
# [16] = cAMP Responsive Elements (CRE) small molecule antagonists, cell-based qHTS assay (AID 1963591; active = well fitted inhibition curve with a large enough effect in the signal ratio in the repeat runs, not every such curve was filed as active; the % refers to the signal ratio)
# Outline: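 Antagonist mode: test compounds are co-incubated with the adenylyl cyclase activator NKH477 (0.25 uM final) on CRE-bla HEK293T cells for 3 h at 37 °C, followed by LiveBLAzer substrate loading.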
# [17] = G protein-coupled receptor (GPCR) small molecule agonists, calcium flux assay: HEK293 wild type cell line counter screen (AID 1920065)
# Outline: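 Counter-screen of the Tox21 10K library for non-specific calcium release: dye-loaded cells received compounds in DMSO and were monitored by kinetic fluorescence (480/540 nm, 3 min). Fifteen concentrations, run in triplicate.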
# [18] = molecular target: 5-hydroxytryptamine receptor 2A (Homo sapiens) (UniProt P28223); experiment: 5-hydroxytryptamine receptor 2A (HTR2A) small molecule antagonists, cell-based qHTS assay (AID 1963586); note: nearly all actives have a fitted effect of over 45% in size; note: potency is the fitted concentration of half-maximal effect
# Outline: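 Antagonist-mode intracellular calcium assay: DOI (4 nM) added after 5 min compound pre-incubation at room temperature to dye-loaded HTR2A-CHO cells. Fluorescence followed for 3 min, sampled every second.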
# [19] = molecular target: Beta-2 adrenergic receptor (Homo sapiens) (UniProt P07550); experiment: Adrenergic beta2 receptor (ADRB2) small molecule agonists, cell-based qHTS assay (AID 1963593);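 note: CHO cells stably overexpressing human ADRB2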
# Outline: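 CHO cells stably over-expressing ADRB2 were plated overnight at 37C, then dosed with compounds plus a stimulation mix containing 100uM IBMX and 25uM Ro-20-1724 for 0.5hr at room temperature. cAMP was measured by HTRF competition, 1hr.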
# [20] = cAMP Responsive Elements (CRE) small molecule agonists, cell-based qHTS assay (AID 1963590)
# Outline: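 Agonist mode qHTS in CRE-bla HEK 293T cells: compounds dosed from DMSO for 3 h at 37 C/5% CO2, followed by LiveBLAzer B/G FRET substrate for 2 h at room temperature.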
smiles,measurement,setting,value
C1CN(SSN2CCOCC2)CCO1,Potency,[1],13.5 µM (active) and 68.6 µM (active)
same,Potency,[2],inactive
same,Potency,[3],inactive
same,Potency,[4],inactive
same,Potency,[5],inactive
same,Potency,[6],inactive
same,Potency,[7],inactive
same,Potency,[8],inactive
same,Potency,[9],inactive
same,Potency,[10],inactive
same,Potency,[11],inactive
same,Potency,[12],inactive
same,Potency,[13],inactive
same,Potency,[14],inactive
O=C(Nc1ncc([N+](=O)[O-])s1)c1cccs1,Potency,[1],1.06 µM (active)
same,Potency,[2],inactive
same,Potency,[3],inactive
same,Potency,[4],inactive
same,Potency,[5],inactive
same,Potency,[6],inactive
same,Potency,[9],inactive
same,Potency,[15],inactive
same,Potency,[10],inactive
same,Potency,[11],inactive
same,Potency,[16],inactive
same,Potency,[13],inactive
same,Potency,[14],inactive
COc1ccc(-c2nc3ccc(C4=NNC(=O)CC4C)cc3[nH]2)cc1 (configuration not stated),Potency,[1],inactive
same,Potency,[2],inactive
same,Potency,[3],inactive
same,Potency,[17],inactive
same,Potency,[18],230 nM (active)
same,Potency,[15],inactive
same,Potency,[10],inactive
same,Potency,[11],inactive
same,Potency,[12],inactive
same,Potency,[19],inactive
same,Potency,[14],inactive
Cc1ccc(C(C)C)cc2c(C)ccc1-2,Potency,[1],inactive
same,Potency,[2],inactive
same,Potency,[3],inactive
same,Potency,[6],inactive
same,Potency,[7],inactive
same,Potency,[8],inactive
same,Potency,[18],inactive
same,Potency,[15],inactive
same,Potency,[10],inactive
same,Potency,[11],inactive
same,Potency,[20],inactive
same,Potency,[16],inactive
same,Potency,[12],inactive
same,Potency,[14],inactive
CCc1cc(Cc2cc(CC)c(N)c(CC)c2)cc(CC)c1N,Potency,[1],inactive
same,Potency,[2],inactive
same,Potency,[3],inactive
same,Potency,[4],inactive
same,Potency,[5],inactive
same,Potency,[6],40.8 µM (active)
same,Potency,[18],inactive
same,Potency,[15],inactive
same,Potency,[10],inactive
same,Potency,[11],inactive
same,Potency,[20],inactive
same,Potency,[16],inactive
same,Potency,[14],54.5 µM (active)
COc1cc2ncnc(Nc3cccc(Cl)c3)c2cc1OC,"activity, positive = activation",[1],-25.9% [at 19 µM] (inactive)
same,activity change,[2],"-1.73% [at 11.8 µM, stronger effect = higher value] (inactive)"
same,activation,[3],1.01% [at 15.8 µM] (inactive)
same,activation,[4],-11.3% [at 13.5 µM] (inactive)
same,activation,[5],-0.041% [at 13.6 µM] (inactive)
same,"activity change, negative = cytotoxicity",[6],-15.6% [at 13.5 µM] (inactive)
same,"activity change, negative = cytotoxicity",[7],-3.32% [at 13.5 µM] (inactive)
same,"activity change, negative = cytotoxicity",[8],-12.1% [at 13.5 µM] (inactive)
same,activation,[9],-4.37% [at 13.5 µM] (inactive)
same,"activity, negative = inhibition",[18],2.95% [at 12.7 µM] (inactive)
same,activation,[15],-3.99% [at 15.9 µM] (inactive)
same,"activity, negative = inhibition",[10],-4.44% [at 12.6 µM] (inactive)
same,activation,[11],-1.11% [at 15.8 µM] (inactive)
same,"activity change, negative = inhibition",[12],-2.49% [at 19 µM] (inactive)
same,activation,[13],-4.16% [at 19 µM] (inactive)
same,"activity change, negative = inhibition",[14],-0.58% [at 18.9 µM] (inactive)
O=C(Oc1ccccc1)c1ccc2ccccc2c1O,Potency,[1],8.63 µM (active)
same,Potency,[2],inactive
same,Potency,[3],inactive
same,Potency,[4],inactive
same,Potency,[5],inactive
same,Potency,[6],inactive
same,Potency,[7],inactive
same,Potency,[8],inactive
same,Potency,[9],inactive
same,Potency,[18],inactive
same,Potency,[15],inactive
same,Potency,[10],inactive
same,Potency,[11],inactive
same,Potency,[20],inactive
same,Potency,[16],inactive
same,Potency,[12],inactive
same,Potency,[19],inactive
same,Potency,[14],inactive
Cc1c2ccccc2c(C)c2c1ccc1ccccc12,Potency,[1],13.5 µM (active) and 9.69 µM (active)
same,Potency,[2],inactive
same,Potency,[3],inactive
same,Potency,[4],inactive
same,Potency,[6],inactive
same,Potency,[8],inactive
same,Potency,[18],inactive
same,Potency,[15],10.9 µM (active) and inactive
same,Potency,[10],inactive
same,Potency,[11],inactive
same,Potency,[12],inactive
same,Potency,[13],inactive
same,Potency,[14],inactive
